Screen size: about 5,500 compounds; about 2,000 (36%) were called active. Not shown: some 18% with an inconclusive outcome. Cut-off read from the data, not from the text of the source: active = normalized growth mostly below about 0.91 (no sharp cut-off); inconclusive = no clear call, values can overlap the other calls; inactive = mostly above about 0.92. This is one part of the list.
Assay: chemical genetic growth profiling, strain panel (AID 1159580);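 note: tested at 20 µM; growth read once vehicle control cultures reached saturation at 30 °C; 1 = growth at the plate median or of vehicle wells; lower values mean less growth of the strain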
Conditions: S. cerevisiae deletion strains, growth OD
[1] = locus YDL101C, strain DUN1, hits give low values
[2] = locus YHR030C, strain SLT2, hits give low values

Measured: normalized growth

Cc1onc(-c2c(Cl)cccc2Cl)c1C(=O)OCC(F)(F)F
inactive: locus YAL013W, strain DEP1, hits give low values 1.01 | locus YBR229C, strain ROT2, hits give low values 1.01 | locus YCL061C, strain MRC1, hits give low values 1.02 | [1] 0.984 | locus YDR150W, strain NUM1, hits give low values 0.982 | locus YEL061C, strain CIN8, hits give low values 1 | locus YGR078C, strain PAC10, hits give low values 0.99 | [2] 1.05 | locus YHR087W, strain rtc3, hits give low values 0.986 | locus YJR043C, strain POL32, hits give low values 0.99 | locus YJR075W, strain HOC1, hits give low values 1 | locus YKL190W, strain CNB1, hits give low values 1 | locus YLR039C, strain RIC1, hits give low values 0.955 | locus YLR058C, strain SHM2 (second series), hits give low values 1.01 | locus YLR085C, strain ARP6, hits give low values 0.971 | locus YLR262C, strain YPT6, hits give low values 0.942 | locus YML094W, strain GIM5, hits give low values 1.01 | locus YMR219W, strain ESC1, hits give low values 0.997 | locus YMR263W, strain SAP30, hits give low values 1 | locus YNL153C, strain GIM3, hits give low values 1.02 | locus YNL298W, strain CLA4 (second series), hits give low values 1.02 | locus YNL322C, strain KRE1, hits give low values 1 | locus YNR030W, strain Alg12, hits give low values 0.985 | locus YPL055C, strain LGE1, hits give low values 1.01 | locus YPL241C, strain CIN2, hits give low values 1.04 | locus YPR135W, strain CTF4, hits give low values 0.989

Cc1ccc(NNC(=O)c2c(C)noc2C)cc1Cl
inactive: locus YAR019C, strain CDC15, hits give low values 0.977 | locus YBL105C, strain PKC1, hits give low values 0.972 | locus YBR135W, strain CKS1, hits give low values 0.982 | locus YBR136W, strain MEC1, hits give low values 0.975 | locus YBR160W, strain CDC28, hits give low values 0.982 | locus YDL017W, strain CDC7, hits give low values 0.979 | locus YDL028C, strain MPS1, hits give low values 0.986 | [1] 0.976 | locus YDL108W, strain KIN28, hits give low values 0.981 | locus YDL132W, strain cdc53, hits give low values 0.987 | locus YDL214C, strain PRR2, hits give low values 0.939 | locus YDR052C, strain DBF4, hits give low values 0.988 | locus YDR054C, strain cdc34, hits give low values 0.993 | locus YDR226W, strain ADK1, hits give low values 0.978 | locus YDR477W, strain SNF1, hits give low values 0.946 | locus YER123W, strain YCK3, hits give low values 0.857 | locus YER133W, strain GLC7, hits give low values 0.947 | locus YFL009W, strain cdc4, hits give low values 0.986 | locus YFL029C, strain CAK1, hits give low values 0.984 | locus YFR003C, strain YPI1, hits give low values 0.983 | locus YFR019W, strain FAB1, hits give low values 0.903 | locus YFR028C, strain CDC14, hits give low values 0.992 | locus YGR040W, strain KSS1, hits give low values 0.925 | locus YGR052W, strain FMP48, hits give low values 0.987 | locus YGR092W, strain DBF2, hits give low values 0.833 | [2] 0.865 | locus YHR079C, strain IRE1, hits give low values 0.964 | locus YHR082C, strain KSP1, hits give low values 1.02 | locus YHR205W, strain SCH9, hits give low values 0.926 | locus YIL147C, strain SLN1, hits give low values 0.983 | locus YJL095W, strain BCK1, hits give low values 0.929 | locus YJL128C, strain PBS2, hits give low values 0.979 | locus YJL157C, strain FAR1, hits give low values 0.923 | locus YJR016C, strain ILV3, hits give low values 0.981 | locus YJR066W, strain TOR1 (second series), hits give low values 0.909 | locus YJR066W, strain TOR1, hits give low values 0.983 | locus YKL048C, strain ELM1, hits give low values 0.916 | locus YKL067W, strain YNK1, hits give low values 0.935 | locus YKL101W, strain HSL1, hits give low values 0.943 | locus YKL193C, strain SDS22, hits give low values 0.985 | locus YKL203C, strain TOR2, hits give low values 1 | locus YLR113W, strain HOG1, hits give low values 0.868 | locus YLR133W, strain CKI1, hits give low values 0.943 | locus YLR403W, strain SFP1, hits give low values 0.92 | locus YML070W, strain DAK1, hits give low values 0.906 | locus YMR001C, strain CDC5, hits give low values 0.984 | locus YMR205C, strain PFK2 (second series), hits give low values 0.955 | locus YMR277W, strain FCP1, hits give low values 0.986 | locus YNL006W, strain LST8, hits give low values 0.99 | locus YNL020C, strain ARK1, hits give low values 0.948 | locus YNL161W, strain CBK1, hits give low values 0.98 | locus YNL183C, strain NPR1, hits give low values 0.98 | locus YNL207W, strain RIO2, hits give low values 0.992 | locus YNL222W, strain SSU72, hits give low values 0.982 | locus YNL307C, strain MCK1 (second series), hits give low values 0.881 | locus YOL078W, strain AVO1, hits give low values 0.98 | locus YOL136C, strain PFK27, hits give low values 0.922 | locus YOR061W, strain CKA2, hits give low values 0.917 | locus YOR119C, strain RIO1, hits give low values 0.976 | locus YOR231W, strain MKK1, hits give low values 0.917 | locus YOR329C, strain SCD5, hits give low values 0.986 | locus YPL031C, strain PHO85, hits give low values 0.944 | locus YPL153C, strain RAD53, hits give low values 0.922 | locus YPL204W, strain HRR25, hits give low values 0.956 | locus YPL209C, strain IPL1, hits give low values 0.973 | locus YPL256C, strain CLN2, hits give low values 0.903 | locus YPR025C, strain CCL1, hits give low values 0.981 | locus YPR106W, strain ISR1, hits give low values 0.981 | locus YPR111W, strain DBF20, hits give low values 0.961 | strain NNK1, hits give low values 0.975 | strain TSCII, hits give low values 0.98

From PubChem BioAssay AID1159580 (chemical genetic matrix, 2015)
